This is a sample that favours compounds with a hit; in the whole collection about 21% have one here.
FBPA Giardia inh: inhibitors of Giardia lamblia fructose-1,6-bisphosphate aldolase; A8B2U2; purified Giardia FBPA; Potency, µM (titrated, usually from 59.6 µM), usual class: inhibitors; hit rate 0.71% among 290,000; AID 2451; also: nearly all actives have a fitted effect of over 55% in size
Target sequence (A8B2U2 whole entry, looked up): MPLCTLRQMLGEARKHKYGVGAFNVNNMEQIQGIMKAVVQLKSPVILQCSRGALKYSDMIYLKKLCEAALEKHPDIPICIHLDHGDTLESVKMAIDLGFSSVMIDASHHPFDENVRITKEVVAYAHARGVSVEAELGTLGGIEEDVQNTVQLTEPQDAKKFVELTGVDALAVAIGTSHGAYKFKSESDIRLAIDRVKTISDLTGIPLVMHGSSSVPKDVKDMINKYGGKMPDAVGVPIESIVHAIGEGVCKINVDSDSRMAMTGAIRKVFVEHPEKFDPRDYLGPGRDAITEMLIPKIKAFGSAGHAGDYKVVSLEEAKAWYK
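Giardia FBPA (40 nM reagent) was preincubated 10 min at RT with compound (up to 57.5 uM final), then substrate plus GAPDH/TPI/NAD/arsenate coupling system with diaphorase/resazurin was added; resorufin fluorescence (525/598 nm) was read after 20 min.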
Pf growth 48h: P. falciparum growth inhibition at 48 hours (one generation). P. falciparum luciferase growth in erythrocytes, 48 h. Potency, µM (doses to about 28.7 µM), usual class: inhibitors. hit rate 5.9% among 310,000
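Compounds are pin-transferred into medium, infected erythrocytes (2% hematocrit, 0.1% parasitemia final) are added, and plates sit one parasite generation at 37 C in 5% CO2. Detection reagent is then added and luminescence measured.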
NS1 inh: influenza NS1 inhibition; Potency, µM (highest dose often 46.1 µM); hit rate 0.4% among 270,000; AID 2326; calls by dose curve; also: actives are rising curves; nearly all actives have a fitted effect of over 50% in size
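Compounds were scored for reversing the slow growth caused by influenza A NS1 in S. cerevisiae, measured by optical density at 600 nm. Assay medium contained 2% galactose at pH 6.0; NS1-free yeast of the same strain were the positive control.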
CHX counter: affects cycloheximide protein synthesis inhibition readout, counter-screen. cell reporter, cycloheximide protein synthesis inhibition counterscreen. hit rate 12% among 300,000. max response, %; in the data active = max response mostly above about 13%, no sharp cut-off; inactive = mostly below about 14%; also: read at 38.3 µM for the half of the compounds with a filed dose
Pf growth 96h: P. falciparum growth inhibition at 96 hour, primary screen for plastid delayed-death inhibitors; P. falciparum luciferase reporter growth, 96 h; Potency, µM (highest dose often 28.7 µM), most hits filed as inhibitors; hit rate 6.9% among 320,000
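Two-generation exposure (96 h) targets delayed-death phenotype. Reporter parasites carrying integrated firefly luciferase, in red cells at 2% hematocrit and 0.05% parasitemia final, kept at 37 C, 5% CO2; luminescence loss indicates inhibition.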
Shiga inhibitor: Shiga toxin inhibition. hit rate 9.2% among 290,000. Vero cells, Shiga toxin protein synthesis inhibition reporter. inhibition, % at 38.7 µM; in the data active = inhibition mostly above about 28%, no sharp cut-off; inactive = mostly below about 43%
NS1 inh valid: influenza NS1 function inhibition validation. shares compounds with NS1 inh. influenza NS1 function cell assay, 15-point titration. activity change, negative = inhibition, % at 32.9 µM. 1,400 tested, under 10 active; calls by dose curve
Flu PR8 replic: influenza virus titer reduction, NS1 project; shares compounds with NS1 inh; MDCK infected influenza A/PR/8/34, virus titer TCID50; stronger effect = lower value; virus titer (log TCID50), log10 TCID50 at 5 µM; hit rate 30% among 95; call rule not given here
Of the large screens only hits and unclear results are named; the others gave an inactive call (follow-up assays come after a bar, where shown). Unless noted, calls follow the shape of the dose curve; as a rule, active = well fitted curve in the direction sought with a large enough effect; inconclusive = small, poorly fitted or top-dose-only effect, or another doubt; inactive = no such curve, though single readings can be large; an effect the other way counts as inactive or inconclusive.

CC(C)c1ccccc1-n1c(SCC(=O)N2CCc3ccccc3C2)nc2ccccc2c1=O	Pf growth 48h 1.47µM, NS1 inh 22.4µM, Pf growth 96h 5.86µM | NS1 inh valid inactive
C=CCN1CC(c2nc3ccccc3n2CCOc2ccccc2)CC1=O (stereo unspecified)	Pf growth 48h 11.7µM, NS1 inh inconclusive | NS1 inh valid inactive
COc1ccc(CNC(=O)[C@H](C)NC(=O)C2CCN(C(=O)[C@@H](N)Cc3ccccc3)CC2)cc1	FBPA Giardia inh inconclusive
C=CCn1c(O)c(/C(C)=N/N2CCCCCC2)c(=O)[nH]c1=O	none
O=C(c1cccs1)N1CCN=C1SCc1cccc(F)c1	none
Cn1c(=O)cc(OCCCC(=O)NCCCN2CCN(Cc3ccccc3)CC2)c2ccccc21	Pf growth 48h inconclusive, NS1 inh 3.5µM | NS1 inh valid inactive
COCCN=c1scc(-c2cc(OC)ccc2OC)n1/N=C/c1c[nH]c2ccccc12	Pf growth 48h inconclusive, NS1 inh inconclusive
CCCOc1ccc(Oc2ccc(S(=O)(=O)N3CCN(C)CC3)cn2)cc1	none (no result: FBPA Giardia inh, NS1 inh, CHX counter, Shiga inhibitor)
O=C1CCCN1CCCNS(=O)(=O)c1ccc(F)c(F)c1	Pf growth 96h inconclusive (no result: FBPA Giardia inh)
Cc1noc(/C=C/N(C)C)c1S(=O)(=O)N1CCCC(C(=O)NC(C)c2ccccc2)C1 (stereo unspecified)	Pf growth 48h inconclusive, NS1 inh 1.8µM, Pf growth 96h inconclusive | NS1 inh valid inconclusive | Flu PR8 replic inactive
Fc1ccc(C2C3=C(Nc4ncnn42)c2ccccc2OC3c2ccncc2)cc1 (stereo unspecified)	none (no result: Pf growth 48h)
CCOC(=O)NNc1nncc2ccccc12	FBPA Giardia inh inconclusive (no result: NS1 inh, CHX counter, Shiga inhibitor)
Cc1cc(C)c2nc(-c3ccccn3)cc(C(=O)n3cccn3)c2c1	none
Cc1ccc(S(=O)(=O)NC(=O)COc2ccccc2C)c(C)c1	none (no result: FBPA Giardia inh)
COc1ccc2c(c1)C(c1ccc(C)o1)=NNC(c1cccnc1)=N2	Pf growth 48h inconclusive, Pf growth 96h inconclusive
COc1ccc(-n2c(=O)c(-c3cccc(F)c3)nc3cncnc32)cc1	none (no result: Pf growth 48h, NS1 inh, CHX counter, Pf growth 96h, Shiga inhibitor)
COC(=O)c1ccc(N2C(=O)C3CC(C)=C(C)CC3C2=O)cc1 (stereo unspecified)	Pf growth 48h inconclusive (no result: NS1 inh)
Cc1cccc(C(=O)Oc2ccccc2/C=N/NC(=O)c2ccc(NC(=O)C(C)(C)C)cc2)c1	Pf growth 48h inconclusive, NS1 inh 20µM, Pf growth 96h inconclusive | NS1 inh valid inactive
FC(F)(F)c1ccccc1-c1ccc2ncnc(NC3CCNCC3)c2c1	none (no result: Pf growth 48h, NS1 inh, CHX counter, Pf growth 96h, Shiga inhibitor)
CC1CN(C)C(c2ccccc2)C(C)C12NC(=O)NC2=O (stereo unspecified)	NS1 inh inconclusive | NS1 inh valid inactive
CCOC(=O)c1c(-c2ccco2)csc1N	FBPA Giardia inh inconclusive, NS1 inh 1.3µM (no result: Pf growth 96h) | NS1 inh valid inconclusive
CC(CCc1ccccc1)NC(=O)Cc1cccs1 (stereo unspecified)	none
COc1cc(/C=N/NC(=O)c2ccc(CN3C(=O)c4cccc5cccc3c45)cc2)cc(OC)c1O	Pf growth 48h 8.28µM, NS1 inh 12.6µM, Pf growth 96h inconclusive | NS1 inh valid inactive
O=S(=O)(Nc1cccc(-c2ccc(N3CCCCCC3)nn2)c1)c1cccc(F)c1	NS1 inh inconclusive, CHX counter 40, Shiga inhibitor 116 | NS1 inh valid inactive
CCc1cc2c(-c3ccccc3)cc(=O)oc2cc1OC(C)C(=O)O (stereo unspecified)	NS1 inh 10µM, Pf growth 96h inconclusive | NS1 inh valid inactive
O=C(c1cnn2c(C(F)(F)F)cc(-c3cccs3)nc12)N1CCN(C(c2ccccc2)c2ccccc2)CC1	Pf growth 48h 0.928µM, NS1 inh 15.8µM, Pf growth 96h inconclusive | NS1 inh valid inactive
Cc1cc(C(=O)COc2cccnc2[N+](=O)[O-])c(C)n1-c1ccccc1F	NS1 inh inconclusive, CHX counter 40, Shiga inhibitor 87 | NS1 inh valid inactive
COc1cccc(C(C)NC(=O)Nc2cccc(C(F)(F)F)c2)c1 (stereo unspecified)	Pf growth 48h inconclusive, NS1 inh inconclusive | NS1 inh valid inconclusive
COc1cc(C(=O)NCCc2ccc(S(N)(=O)=O)cc2)cc(OC)c1OC	NS1 inh inconclusive | NS1 inh valid inactive
Cc1c(N/N=C(\C#N)C(=O)c2ccc(Cl)cc2)c(=O)n(-c2ccccc2)n1C	FBPA Giardia inh inconclusive, Pf growth 48h 12µM, NS1 inh inconclusive | NS1 inh valid inconclusive
Cc1ccc(C(=O)N/N=C/c2cc(C)n(-c3ccc(Br)cc3)c2C)cc1[N+](=O)[O-]	NS1 inh 10µM (no result: FBPA Giardia inh) | NS1 inh valid inactive | Flu PR8 replic inactive
O=c1c2c3nc4ccccc4nc3n(Cc3ccccc3)c2ncn1Cc1ccco1	FBPA Giardia inh inconclusive, Pf growth 48h 10.4µM, NS1 inh 15.8µM (no result: Pf growth 96h) | NS1 inh valid inactive
N#CC1=C(N)OC2=C(CC/C2=C\c2ccccc2)C1c1ccccc1 (stereo unspecified)	Pf growth 48h inconclusive, NS1 inh 0.891µM | NS1 inh valid inconclusive
CCOc1ccc(N=Nc2c(=O)[nH]n3c(=O)cc(C)[nH]c23)cc1	none
O=C(Nc1ccon1)c1csc2c1CCCC2	none (no result: Pf growth 96h)
Cc1onc(-c2ccccc2Cl)c1C(=O)N(Cc1nc(-c2ccccc2)no1)C1CCCCC1	NS1 inh 10µM, Pf growth 96h inconclusive (no result: Pf growth 48h) | NS1 inh valid inactive
COc1cc(C(C(=O)NC2CCCCC2)N(C(=O)c2snc(C(N)=O)c2N)c2ccc(C)cc2)ccc1O (stereo unspecified)	Pf growth 48h 7.38µM, NS1 inh inconclusive | NS1 inh valid inactive
O=C(Nc1nccs1)c1ccc(COc2c(F)c(F)cc(F)c2F)o1	none (no result: FBPA Giardia inh, NS1 inh, CHX counter, Shiga inhibitor)
CCc1ccccc1NC(=O)Cn1nnc(-c2cccnc2)n1	none
Cc1nc(C)c(C(=O)NNC(=O)Nc2ccc(Cl)cc2)s1	none
NS(=O)(=O)c1ccc(Nc2nc(-c3ccc4ccccc4c3)cs2)cc1	none (no result: Pf growth 96h)
O=c1cc(O)c2sc(Nc3ccc(F)cc3)nc2[nH]1	FBPA Giardia inh inconclusive, Pf growth 48h inconclusive, NS1 inh 12.6µM | NS1 inh valid inactive
O=c1cc(O)n(-c2ccccc2F)c(=S)[nH]1	NS1 inh 3.16µM (no result: Pf growth 96h) | NS1 inh valid inactive
COc1ccc(C2=Nc3cccc4cccc(c34)N2)cc1	NS1 inh 3.55µM, Pf growth 96h inconclusive | NS1 inh valid inactive
